According to PubChem BioAssay (NCATS):
Records with an inconclusive call do not appear. Activity calls are given as the source filed them. Calls follow the shape of the dose curve; as a rule, active = well fitted cell-killing curve with a large enough effect; inconclusive = small, poorly fitted or top-dose-only effect, or effect the other way; inactive = no such curve, though single readings can be large or run the other way.

How the values were obtained:
[1] = Quantitative High-Throughput drug screen in 47 multiple myeloma cell lines against the NCATS MIPE library collection: MM1R_ATCC cell viability assay (AID 1918981); also: nearly all actives have a fitted effect of over 35% in size
How it was run: (§1)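 500 cells/well per myeloma line exposed to pinned MIPE 4.0 compounds for 48 h at 37 °C, 5% CO2. Viability read as ATP by CellTiter-Glo luminescence, normalised to DMSO-only (100%) and media-only (0%) wells.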

[2] = Quantitative High-Throughput drug screen in 47 multiple myeloma cell lines against the NCATS MIPE library collection: LP1_DSMZ cell viability assay (AID 1918982); also: nearly all actives have a fitted effect of over 35% in size
How it was run: as §1

[3] = Quantitative High-Throughput drug screen in 47 multiple myeloma cell lines against the NCATS MIPE library collection: KMS28PE_JCRB cell viability assay (AID 1918983); also: nearly all actives have a fitted effect of over 35% in size
How it was run: as §1

[4] = Quantitative High-Throughput drug screen in 47 multiple myeloma cell lines against the NCATS MIPE library collection: L363_DSMZ cell viability assay (AID 1918984); also: nearly all actives have a fitted effect of over 40% in size
How it was run: as §1

[5] = Quantitative High-Throughput drug screen in 47 multiple myeloma cell lines against the NCATS MIPE library collection: KMS34_JCRB cell viability assay (AID 1918985); also: nearly all actives have a fitted effect of over 40% in size
How it was run: as §1

[6] = Quantitative High-Throughput drug screen in 47 multiple myeloma cell lines against the NCATS MIPE library collection: OCIMY7_PLB cell viability assay (AID 1918987); settings: OCI-MY7 myeloma viability, CellTiter-Glo ATP, 48 h; viability (% of DMSO): at 45.8 µM (top of the series); also: nearly all actives have a fitted effect of over 65% in size
How it was run: as §1

[7] = Quantitative High-Throughput drug screen in 47 multiple myeloma cell lines against the NCATS MIPE library collection: OCIMY5_PLB cell viability assay (AID 1918988); also: nearly all actives have a fitted effect of over 65% in size
How it was run: as §1

[8] = Quantitative High-Throughput drug screen in 47 multiple myeloma cell lines against the NCATS MIPE library collection: OPM1_PLB cell viability assay (AID 1918989); also: nearly all actives have a fitted effect of over 40% in size
How it was run: as §1

[9] = Quantitative High-Throughput drug screen in 47 multiple myeloma cell lines against the NCATS MIPE library collection: U266_ATCC cell viability assay (AID 1919864); also: nearly all actives have a fitted effect of over 35% in size
How it was run: as §1

[10] = Quantitative High-Throughput drug screen in 47 multiple myeloma cell lines against the NCATS MIPE library collection: XG6_PLB cell viability assay (AID 1919865); also: nearly all actives have a fitted effect of over 40% in size
How it was run: as §1

[11] = Quantitative High-Throughput drug screen in 47 multiple myeloma cell lines against the NCATS MIPE library collection: XG1_PLB cell viability assay (AID 1919866); also: nearly all actives have a fitted effect of over 35% in size
How it was run: as §1

[12] = Quantitative High-Throughput drug screen in 47 multiple myeloma cell lines against the NCATS MIPE library collection: VP6_DJ cell viability assay (AID 1919867); also: nearly all actives have a fitted effect of over 40% in size
How it was run: as §1

[13] = Quantitative High-Throughput drug screen in 47 multiple myeloma cell lines against the NCATS MIPE library collection: UTMC2_PLB cell viability assay (AID 1919868); settings: CellTiter-Glo ATP luminescence, 48 h; viability (% of DMSO control): at 45.8 µM (top of the series); also: nearly all actives have a fitted effect of over 55% in size
How it was run: as §1

[14] = Quantitative High-Throughput drug screen in 47 multiple myeloma cell lines against the NCATS MIPE library collection: PCM6_Riken cell viability assay (AID 1919870); also: nearly all actives have a fitted effect of over 30% in size
How it was run: as §1

[15] = Quantitative High-Throughput drug screen in 47 multiple myeloma cell lines against the NCATS MIPE library collection: KMS11_JCRBsus cell viability assay (AID 1919873); also: nearly all actives have a fitted effect of over 50% in size
How it was run: as §1

[16] = Quantitative High-Throughput drug screen in 47 multiple myeloma cell lines against the NCATS MIPE library collection: KMS28BM_JCRB cell viability assay (AID 1919874); also: nearly all actives have a fitted effect of over 35% in size
How it was run: as §1

[17] = Quantitative High-Throughput drug screen in 47 multiple myeloma cell lines against the NCATS MIPE library collection: PE2_PLB cell viability assay (AID 1919869); also: nearly all actives have a fitted effect of over 35% in size
How it was run: as §1

[18] = Quantitative High-Throughput drug screen in 47 multiple myeloma cell lines against the NCATS MIPE library collection: RPMI8226_ATCC cell viability assay (AID 1919871); also: nearly all actives have a fitted effect of over 30% in size
How it was run: as §1

[19] = Quantitative High-Throughput drug screen in 47 multiple myeloma cell lines against the NCATS MIPE library collection: OPM2_DSMZ cell viability assay (AID 1919872); also: nearly all actives have a fitted effect of over 30% in size
How it was run: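 Steps: seed 500 cells per well; pin-transfer MIPE 4.0 library; incubate 48 h at 37C, 5% CO2, humidified; add CellTiter-Glo, 5 min room temperature; read luminescence.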

[20] = Quantitative High-Throughput drug screen in 47 multiple myeloma cell lines against the NCATS MIPE library collection: SKMM1_PLB cell viability assay (AID 1919863); settings: SKMM1 myeloma viability, CellTiter-Glo ATP, 48 h; viability: hits give low values; also: nearly all actives have a fitted effect of over 35% in size
How it was run: as §1
Potency is read from the fitted curve at half-maximal effect.

Cc1ccc(F)c(NC(=O)Nc2ccc(-c3cccc4[nH]nc(N)c34)cc2)c1
active: Potency [1] 23.5 µM | Potency [2] 16.6 µM | Potency [3] 26.4 µM | Potency [4] 4.18 µM | Potency [5] 26.4 µM | Potency [6] 4.69 µM | Potency [7] 20.9 µM | Potency [8] 10.5 µM | Potency [9] 16.6 µM | Potency [10] 16.6 µM | Potency [11] 16.6 µM | Potency [12] 16.6 µM | Potency [13] 8.33 µM | Potency [14] 23.5 µM | Potency [15] 5.26 µM | Potency [16] 8.33 µM

Cc1nc(N)sc1-c1ccnc(Nc2ccc(N3CCOCC3)cc2)n1
active: Potency [1] 10.5 µM | Potency [2] 20.9 µM | Potency [3] 16.6 µM | Potency [4] 2.96 µM | Potency [5] 1.05 µM | Potency [7] 5.26 µM | Potency [8] 4.18 µM | Potency [9] 23.5 µM | Potency [10] 4.69 µM | Potency [11] 2.64 µM | Potency [12] 3.32 µM | Potency [13] 0.59 µM | Potency [17] 3.32 µM | Potency [18] 11.8 µM | Potency [19] 11.8 µM | Potency [15] 7.43 µM | Potency [16] 16.6 µM

O=C(Nc1c(Cl)cncc1Cl)c1ccc(OC(F)F)c(OCC2CC2)c1
active: Potency [11] 18.7 µM
inactive: Potency [1] | Potency [2] | Potency [3] | Potency [4] | Potency [8] | viability [20] 111% | Potency [9] | Potency [18] | Potency [19] | Potency [15] | Potency [16]

Cc1[nH]c(C=C2C(=O)Nc3ccc(S(=O)(=O)Cc4c(Cl)cccc4Cl)cc32)c(C)c1C(=O)N1CCC[C@H]1CN1CCCC1
active: Potency [1] 20.9 µM | Potency [2] 23.5 µM | Potency [3] 20.9 µM | Potency [4] 2.35 µM | Potency [5] 20.9 µM | Potency [6] 10.5 µM | Potency [7] 14.8 µM | Potency [8] 8.33 µM | Potency [20] 20.9 µM | Potency [9] 23.5 µM | Potency [10] 8.33 µM | Potency [11] 5.26 µM | Potency [12] 8.33 µM | Potency [13] 20.9 µM | Potency [17] 20.9 µM | Potency [18] 20.9 µM | Potency [19] 26.4 µM | Potency [15] 11.8 µM | Potency [16] 20.9 µM

CC(C)=CC[C@@H](O)C1=CC(=O)c2c(O)ccc(O)c2C1=O
active: Potency [1] 0.264 µM | Potency [2] 3.32 µM | Potency [3] 1.05 µM | Potency [5] 1.05 µM | Potency [7] 0.469 µM | Potency [8] 16.6 µM | Potency [20] 1.05 µM | Potency [9] 0.469 µM | Potency [10] 0.469 µM | Potency [11] 0.418 µM | Potency [12] 0.833 µM | Potency [13] 13.2 µM | Potency [17] 0.264 µM | Potency [18] 1.87 µM | Potency [19] 1.32 µM | Potency [15] 1.18 µM | Potency [16] 0.833 µM

CC[C@@]1(O)C[C@H](O[C@H]2C[C@H](N(C)C)[C@H](O[C@H]3C[C@H](O)[C@H](O[C@H]4CCC(=O)[C@H](C)O4)[C@H](C)O3)[C@H](C)O2)c2c(cc3c(c2O)C(=O)c2c(O)cccc2C3=O)[C@@H]1C(=O)OC
active: Potency [1] 0.209 µM | Potency [2] 1.05 µM | Potency [3] 0.418 µM | Potency [5] 2.09 µM | Potency [6] 0.372 µM | Potency [7] 0.0935 µM | Potency [8] 0.833 µM | Potency [20] 0.833 µM | Potency [9] 0.418 µM | Potency [10] 0.296 µM | Potency [11] 0.132 µM | Potency [12] 0.59 µM | Potency [13] 0.187 µM | Potency [17] 0.526 µM | Potency [14] 1.05 µM | Potency [18] 0.296 µM | Potency [19] 4.18 µM | Potency [15] 0.166 µM | Potency [16] 0.132 µM

CC(C)(C)COc1ccc(-n2cc(C(=O)O)cn2)cc1C#N
inactive: Potency [1] | Potency [2] | Potency [3] | Potency [4] | Potency [5] | viability [20] 120% | Potency [9] | Potency [10] | Potency [11] | Potency [13] | Potency [14] | Potency [18] | Potency [19] | Potency [15]

NS(=O)(=O)c1cccc2c1C(=O)c1cccc(O)c1C2=O
active: Potency [1] 0.526 µM | Potency [2] 0.743 µM | Potency [3] 1.18 µM | Potency [4] 0.166 µM | Potency [5] 0.418 µM | Potency [7] 0.526 µM | Potency [8] 0.235 µM | Potency [20] 0.372 µM | Potency [9] 6.62 µM | Potency [10] 0.372 µM | Potency [11] 0.264 µM | Potency [13] 0.372 µM | Potency [17] 0.187 µM | Potency [18] 0.833 µM | Potency [19] 2.64 µM | Potency [15] 0.105 µM | Potency [16] 0.469 µM

CC(=O)Nc1ccc([C@H](C)C(=O)Nc2ncc(C(C)C)s2)cc1
active: Potency [1] 0.743 µM | Potency [2] 2.35 µM | Potency [3] 7.43 µM | Potency [5] 3.72 µM | Potency [7] 0.743 µM | Potency [8] 5.26 µM | Potency [20] 8.33 µM | Potency [9] 4.69 µM | Potency [10] 0.0935 µM | Potency [11] 0.418 µM | Potency [12] 1.66 µM | Potency [13] 3.72 µM | Potency [17] 2.35 µM | Potency [14] 1.48 µM | Potency [18] 2.64 µM | Potency [19] 8.33 µM | Potency [15] 2.35 µM

O=C1C(Cl)=C(NCCN2CCOCC2)C(=O)c2ncccc21
active: Potency [1] 3.32 µM | Potency [2] 8.33 µM | Potency [3] 4.18 µM | Potency [4] 3.72 µM | Potency [5] 4.18 µM | Potency [6] 3.32 µM | Potency [7] 2.35 µM | Potency [8] 7.43 µM | Potency [20] 4.18 µM | Potency [9] 5.9 µM | Potency [10] 7.43 µM | Potency [11] 6.62 µM | Potency [12] 7.43 µM | Potency [13] 8.33 µM | Potency [17] 2.35 µM | Potency [14] 8.33 µM | Potency [18] 9.35 µM | Potency [19] 7.43 µM | Potency [15] 1.87 µM | Potency [16] 3.32 µM
